The values that follow come from ChEMBL document CHEMBL4513216, “Probing the Open Global Health Chemical Diversity Library for Multistage-Active Starting Points for Next-Generation Antimalarials” (ACS Infect Dis, 2020).

Each structure is given as a SMILES string. The campaign covered roughly 69,000 compounds. About 8,600 (12%) showed an effect of 50% or more. This is one part of a sample in which strong results are shown more often than they occur.

The experiment relates to Plasmodium berghei. The experiment is described as follows: Screen against P. berghei liver stage (PbLuc), transformed with Luciferase, at 10uM. Format: functional, HepG2. As to conditions: tested at 10 uM.
For `O=C(c1ccncc1F)N1CCc2ncnc(N3CCOCC3)c2CC1`, the INHIBITION turned out to be 5.44%.
The figure for `COc1ccc(CNC(C)Cn2cccn2)cc1F` (stereo not drawn) is 59.4%; for `CN1CCCN(C(=O)c2nc3c(n2C)CCN(c2ncccn2)C3)CC1` it is 55.6%; for `COC(=O)CCN(C)Cc1cc(Br)cs1` it is 60.2%.
The figure for `Cn1cc(CN2CC[C@H]3O[C@H](C(=O)NCc4ccco4)CC[C@H]32)cn1` is -20.6%; for `O=C(Cc1ccccn1)N1CCN(C(=O)CC2CCCC2)CC1` it is 3.73%; for `CN(C)c1cc(C2CCCN2)ccn1` (stereo not drawn) it is 33.54%.
Consider `Cc1nc2cc(C(=O)N(CCC#N)CC3CCCO3)ccc2[nH]1` (stereo not drawn), for which the INHIBITION is given as -0.371%.
For `COCCC1(C(=O)O)CCCN(c2cc(C)c3ccccc3n2)C1` (stereo not drawn), the INHIBITION worked out at 20.2%.
As to `Cc1nc(C(C)(C)C)sc1C(=O)NCCNc1ncccc1C#N`, the INHIBITION is -26.6%.
In the case of `Cc1cc(C(=O)N2C[C@@H]3OCCN(CCN4CCCC4)[C@@H]3C2)c(C)o1` it was 32.2%; in that of `Cc1cccc(Nc2ccc(C3CCN(Cc4ncc[nH]4)CC3)nc2)n1`, 36%.
The figure for `O=C(NC1CCC(O)CC1)c1ccc2nc(-c3ccc(F)cc3)cn2c1` (stereo not drawn) is 35.5%; for `Cn1cccc1C(=O)N1C[C@@H]2CCCO[C@@H]2[C@H](N2CCOCC2)C1` it is 30.5%; for `CC(CCN1CCOCC1)NC(=O)c1cccc(C(F)(F)F)c1F` (stereo not drawn) it is 35%.
For the molecule `Cc1ccccc1CC1(CO)CCCN(c2ncnc3sccc23)C1` (stereo not drawn), the INHIBITION amounted to 87.9%.
The figure for `CCc1nc(C)c(-c2nccn2CC2CCN(C3CCCC3)CC2)[nH]1` is 22.5%; for `O=C(CCc1nc(-c2ccccc2)no1)N[C@H]1COC[C@@H]1N1CCCC1` it is -12.1%; for `c1cncc(C[C@H]2[C@H](N3CCOCC3)CCN2Cc2nccs2)c1` it is 8.85%.
The figure for `CCc1cc(CN(Cc2cccnc2)C2CN3CCC2CC3)on1` (stereo not drawn) is 28.5%.
In the case of `Cc1ccccc1C1(CNc2nnc(C)c(C)c2C#N)CCOCC1` it was 17.4%.
Regarding `COc1cc(N2CCC3(CCCN(C(=O)c4cccnc4)C3)C2)ncn1` (stereo not drawn), the INHIBITION came to 19.8%.
The figure for `Cn1c(N)c2c(=O)n(C)c(-c3ccc(Cl)cc3Cl)cc2c(C#N)c1=O` is 66%; for `O=C(C1=COCCO1)N1CC(Oc2nc3c(Cl)cccc3s2)C1` it is 74.6%.
In the case of `Cn1cc(C2CCCN2Cc2csc(-c3ccccc3)n2)cn1` (stereo not drawn) it was -38.2%.
As to `O=C(c1ccc2c(c1)CCCC2)N1CCCC(n2cncn2)C1` (stereo not drawn), the INHIBITION came to 19.6%.
In the case of `O=C(CN1CCCCC1Cn1cncn1)NCCOc1ccccc1` (stereo not drawn) it was 0.411%; in that of `c1ccc(OCc2cscn2)c(CNC2CCc3ncnn3C2)c1` (stereo not drawn), 3.1%.
Consider `CNC(=O)c1ccc(C2CN(Cc3ccc(F)cc3)CCO2)nc1` (stereo not drawn), for which the INHIBITION is listed as 2.55%.
In the case of `CCc1nc(N)sc1C(=O)N1CCCC(COc2cccc(C)c2)C1` (stereo not drawn) it was -24.8%; in that of `O=C1CCC2(CCN(c3ncc(F)cn3)CC2)N1Cc1ccncc1`, 35.8%.
For the molecule `CN(C)Cc1nc(C(=O)N2CCCC(COc3ccc(F)cc3)C2)cs1` (stereo not drawn), the INHIBITION is given as 15.7%.
In the case of `c1cn(Cc2ccc(N3CCCN(C4CCCC4)CC3)nc2)cn1` it was 13.5%; in that of `CCOc1ccccc1N(C)Cc1nccn1C`, 52.6%.
As to `CCNc1ccnc(NCC2(N(C)C)CCOCC2)n1`, the INHIBITION is 39%.
In the case of `CC(C)(C)C(=O)N1C[C@@H]2COC[C@]2(c2nnc(C3CC3)o2)C1` it was -9.54%; in that of `COCCOCC(=O)N1C[C@@H]2CC[C@H](Oc3cccc(F)c3)[C@@H]2C1`, -71.9%.
The figure for `Cc1cnc(C(=O)N2CC[C@@H]3CN(c4ncccn4)CCO[C@@H]3C2)cn1` is 56.7%.
In the case of `CC(C)c1nc(C2CCCN2C(=O)c2nccnc2N)no1` (stereo not drawn) it was 61.1%; in that of `O=C(NCc1ccco1)[C@H]1COC[C@H]2CN(Cc3ccoc3)C[C@H]21`, 25.2%.
Turning to `COc1ccc2c(c1)OCC(Cc1cnc(N)c(C)c1)C2` (stereo not drawn), the INHIBITION was 55.9%.
In the case of `COc1ccccc1OCc1cc(C(=O)N2CCN[C@H](C)C2)n[nH]1` it was 51.8%.
In the case of `CC(C)CCn1cc(C(C(=O)O)N2CCCN(C3CCCC3)CC2)cn1` (stereo not drawn) it was 33.9%.
Regarding `CS(=O)(=O)N1CCCC(c2cccc(-c3ccccc3F)n2)C1` (stereo not drawn), the INHIBITION amounted to 12.675%.
The figure for `CNc1cncc(C2CCCN2C(=O)Cn2ccnc2C)n1` (stereo not drawn) is 2.915%; for `COC(=O)C1CCN(C(=O)c2cc(Br)ccc2-n2cnnn2)CC1` it is 53.8%.
The figure for `CC(=O)NCCNC(=O)NCc1ccc(Br)cc1Cl` is 4.41%; for `CN(CC(=O)NS(=O)(=O)c1ccc(F)cc1)Cc1ccccc1` it is 50%; for `CC(NC(=O)NCC1(O)CCC1)c1ccc(OCC2CC2)c(F)c1` (stereo not drawn) it is 13.4%.
For the molecule `COCCNC(=O)CN1CCC(N2CCN(C)C2=O)CC1`, the INHIBITION was 48.2%.
`CNC(=O)[C@@H]1C[C@@H](N)CN1c1nnc(-c2ccccc2)s1`: the INHIBITION stood at 74.9%.
Regarding `Cc1cnn(CCNCC(=O)NC(C)c2ccc3c(c2)OCCO3)c1` (stereo not drawn), the INHIBITION was 8.64%.
The figure for `Fc1cnc(N2C[C@H]3CCC[C@@]3(COc3ccccn3)C2)nc1` is 76.6%.
In the case of `Cc1ccc(C(=O)N2CCC3(CCN3Cc3ccc(F)cc3)C2)cn1` (stereo not drawn) it was 62.9%; in that of `C[C@H]1C[C@@H]2CCN(Cc3nccs3)C[C@H]2O1`, 20.1%; in that of `Cc1cccc(CN2CC3(CCN(C(=O)N(C)C)CC3)OCC2=O)n1`, 30.3%.
In the case of `Cn1ccc(C(=O)N2CCN(c3ncccn3)CC2)cc1=O` it was 31.3%; in that of `CS(=O)(=O)N1CCC2(CC1)CC(Oc1ccccn1)CO2` (stereo not drawn), 10.7%; in that of `Cc1nn(C)c(Cl)c1C1CCCN1Cc1cn2ccsc2n1` (stereo not drawn), 24.8%.
For the molecule `COCCN1C(=O)[C@]2(CC[C@@H]3CN(Cc4ccccc4F)C[C@@H]32)N=C1C`, the INHIBITION is 14.9%.
`CN1C(=O)CC(c2cnn(C)c2)C12CCN(C(=O)c1ccco1)CC2` (stereo not drawn): the INHIBITION amounted to 10.1%.
The figure for `COc1cccc(CN2CC3(CCNCC3)CCC2=O)c1OC` is 24.2%.
In the case of `O=C(COc1cccc(F)c1)N1C[C@@H](CN2CCCC2)C[C@H](CO)C1`, the INHIBITION is -1.315%.
For `Cc1cc(NC(=O)c2ccc(F)cc2Br)n(C)n1`, the INHIBITION is -18.5%.
In the case of `Cc1cc2nc(C(C)C)cc(N3CCC(Oc4ncccn4)CC3)n2n1` it was -17.1%.
The figure for `N#Cc1ccc(CNC(=O)NCCNC(=O)C2CCCC2)c(F)c1` is 52.8%; for `Cn1cc(CC2CC(=O)N(Cc3ccccc3OC(F)F)C2=O)cn1` (stereo not drawn) it is 33.1%; for `CN(Cc1ccc(F)cc1)CC1(O)CCCN(CC(C)(C)C)C1=O` (stereo not drawn) it is 28.5%.
In the case of `Cc1cc(-c2cccc(-c3ccn(CCCO)n3)c2)nc(N(C)C)n1` it was -22.8%; in that of `COCCN1C(=O)CCC12CCC(NC(=O)c1cnccn1)CC2` (stereo not drawn), -14.7%; in that of `CN1CCOC(C(=O)Nc2nc(-c3ccc(Cl)cc3)n[nH]2)C1` (stereo not drawn), -29.5%.
Consider `COc1ccc2c(c1)CC(NCCCn1nc(C)nc1C)CC2` (stereo not drawn), for which the INHIBITION is 15.8%.
In the case of `COCc1ncn2c1CN(S(=O)(=O)c1cccc(OC)c1)CC2` it was 62.4%; in that of `Cc1cc2n(n1)CC(CNCc1cnn(C)c1)CN2` (stereo not drawn), 33.7%; in that of `O=C(C[C@@H]1COC[C@H]2CN(C(=O)c3cccnc3)C[C@@H]12)N1CCCC1`, -19.5%.
The figure for `COc1ccc(CN2CCC3(CC2)CCN(CCN(C)C)C3=O)cc1` is -17.1%; for `Cc1cc(C)c(CNC(=O)NCC2COCCO2)c(=O)[nH]1` (stereo not drawn) it is 23.45%.
The figure for `Cc1ccccc1NC(=O)N1CCN(Cc2noc(C3CC3)n2)CC1` is 58.5%.
Turning to `O=S(=O)(CCCN1CCCCC1Cn1cncn1)c1ccccc1` (stereo not drawn), the INHIBITION was -29.8%.
In the case of `O=C(CCC1CCCO1)NCCc1ccccn1` (stereo not drawn) it was 18.3%; in that of `CCc1nc(C)c(-c2nccn2CC2CC(=O)N(CC)C2)[nH]1` (stereo not drawn), 55.2%; in that of `C1CCC(CNC2CCCN(Cc3noc(C4CC4)n3)C2)C1` (stereo not drawn), 7.43%.
In the case of `O=C(N1CCCC1)N1Cc2nccn2CC(CN2CCCC2)C1` (stereo not drawn) it was 42.6%.
In the case of `Cc1cc(N2CCC(O)CC2)nc(C2CCCN2C)n1` (stereo not drawn) it was 9.6%; in that of `COc1nc2ccccc2cc1C1CC(=O)Nc2n[nH]c(C3CCC3)c21` (stereo not drawn), -1.7%.
With `COc1ccc(CN(C)[C@@H]2CN(C(=O)c3cnn(C)c3)C[C@H]2O)cc1`, the INHIBITION was 2.71%.
The figure for `FC(F)(F)c1ccnc(N2CCCC(N3CCOCC3)C2)c1` (stereo not drawn) is 40.5%; for `CC(=O)N1CCC2(CCN(Cc3ccc(Cl)c(C(F)(F)F)c3)CC2)C1` it is 73%; for `CCCc1nc(N2CCSCC2)c2c(n1)c(C)nn2CC` it is -3.47%.
With `CNC(=O)[C@H]1C[C@H]2CN(C(=O)NCCc3ccccc3)C[C@@H]1O2`, the INHIBITION is listed as 19.5%.
On to `c1csc(CN2CCn3c(Cn4cncn4)cnc3C2)c1`, for which the INHIBITION is listed as 20.6%.
Consider `Cc1c(C2SCC(=O)Nc3c2c(O)nn3C(C)C)cnn1C` (stereo not drawn), for which the INHIBITION is given as 13.1%.
Regarding `O=C1CC[C@H]2[C@H](CCN2c2ncc(F)cn2)N1c1ccccc1`, the INHIBITION came out at 49.4%.
Consider `CCC(C)NC(=O)Nc1cccc(OCC#N)c1` (stereo not drawn), for which the INHIBITION is reported as 5.29%.
Regarding `Cc1ccccc1[C@@H]1CN(Cc2c(C)noc2C)C[C@H]1C(=O)O`, the INHIBITION turned out to be 2.25%.
With `CN1CCC(c2cncc(-c3cccc(Cl)c3)n2)CC1`, the INHIBITION turned out to be 19.6%.
The figure for `CC(C)CNC(=O)c1c(-n2cnnn2)sc2c1CCCC2` is 68.1%; for `CCOC(=O)N1CCN(c2nc(N3CCCC3)c3ccccc3n2)CC1` it is 3.68%.
The figure for `O=C(c1cc[nH]n1)N1CCCC1c1cnccn1` (stereo not drawn) is 31.6%; for `CCCOCCOC(=O)c1ccc2c(c1)[nH]c(=O)n2C` it is 26.6%.
In the case of `CCNC(=O)C1(Cc2cc(-c3ccccc3)no2)CCCN(C(C)=O)C1` (stereo not drawn) it was 42.5%.
For `CCc1c(O)nc(SCC(=O)N(CC)CC)n(C(C)CC)c1=O` (stereo not drawn), the INHIBITION is reported as 29%.
In the case of `CCCNC(=O)c1ccc(S(=O)(=O)NC2(COC)CCCC2)cc1` it was 56.3%.
For `Cc1nc(C)n(CC2CN(CCC(=O)N3CCCCC3)CCO2)n1` (stereo not drawn), the INHIBITION stood at 21.5%.
In the case of `Cc1nccn1-c1ccc(=O)n(CCNC(=O)Cc2ccccc2)n1` it was 13.8%.
Take `CCCn1nccc1NC(=O)CN1CCCC1c1cccn1C` (stereo not drawn): the INHIBITION came to 25.1%.
In the case of `O=C(Cn1nnn(-c2cccs2)c1=O)N(CC1CCOC1)C1CC1` (stereo not drawn) it was 51.7%; in that of `O=C([C@H]1C[C@H]2OCC[C@H]2N(C(=O)c2ccncc2)C1)N1CCCC1`, -23.8%.
